# PubChem BioAssay AID868 (SRMLSC, 2007)
# About 3,500 (1.8%) of roughly 190,000 compounds were called active.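 How the source made its calls: active means inhibition above a set limit, 3 SD over mean compound inhibition (cut at about 8.4% in these data); inactive means the rest.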 The list comes from a sample in which actives are over-represented; it also holds similar structures and randomly drawn compounds.
# Assay: inhibitors of the yeast RAM network, primary screen, dse1pr::URA3 reporter, 5-FOA selection (AID 868);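 further: 0% = DMSO-only wells with no growth and 100% = 10 µM 1-NA-PP1 full growth; inhibition rescues growth on 5-FOA so higher OD means more RAM inhibition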
# Conditions: S. cerevisiae dse1pr::URA3 reporter, 5-FOA growth OD615, 2 d; at 50 µM; active compounds read high; analog-sensitive cbk1-as2 kinase mutant strain
row,SMILES,inhibition
1,O=C(CCC(=O)OCc1ccc(Cl)cc1)Nc1ccccc1,-0.63% (inactive)
2,O=C(CN1C(=O)NC2(CCCCCC2)C1=O)NC1CC1,-0.87% (inactive)
3,COc1ccc(C(=O)CSc2nnc(COc3ccccc3)n2Cc2ccco2)cc1,9.29% (active)
4,CCOC(=O)/C(C#N)=C/c1ccc(N2CCN(Cc3ccccc3)CC2)cc1,-1.52% (inactive)
5,Nc1cc(C(F)(F)F)ccc1N1CCOCC1,2.42% (inactive)
6,CCOc1ccc(NC(=S)N2CCCCCC2)cc1,0.12% (inactive)
7,Cc1cccc(CSc2nnc(C)c(=O)n2N)c1,0.13% (inactive)
8,CCOC(=O)C1CCN(CCC(=O)Nc2cccc(C)c2)CC1,0.78% (inactive)
9,CN(C)CCOc1cccc(Br)c1,1.41% (inactive)
10,COc1cccc(-c2nn(C)c3sc(C(=O)N4CCN(c5ccccc5)CC4)cc23)c1,8.94% (active)
11,CC(=O)Nc1cccc(Oc2cc(C#N)c(C#N)cc2N2CCOCC2)c1,0.91% (inactive)
12,Cc1cc(C(=O)N/N=C/c2ccccc2[N+](=O)[O-])c(C)o1,1.55% (inactive)
13,Cc1ccc(NC(=O)COc2ccc(-n3ccnc3)cc2)cc1Cl,19.6% (active)
14,CCn1c(SCC(=O)N/N=C/C=C/c2ccccc2[N+](=O)[O-])nnc1-c1ccccc1,0.99% (inactive)
15,COC(=O)c1ccc(NCC(=O)c2ccccc2)cc1,0.14% (inactive)
16,COc1cccc(NC(=S)NC(=O)c2c(Cl)c(C)nn2C)c1,8.92% (active)
17,COc1cc(/C=C2/C(=O)ON=C2C)ccc1OCc1cccc(F)c1,1.59% (inactive)
18,COc1cc(C(=S)N2CCOCC2)cc(OC)c1OC(=O)c1cc([N+](=O)[O-])c(C)c([N+](=O)[O-])c1,3.68% (inactive)
19,COCCNC(=O)/C(C#N)=C/c1nc(N(C)C)n(-c2ccc(F)cc2)c1Cl,0.24% (inactive)
20,Cc1cccc(N2C(=O)CC(SC(N)=Nc3ccccc3)C2=O)c1 (centres undefined),5.62% (inactive)

row,SMILES,inhibition
1,CCc1c(C)sc(NC(=O)c2ccc(Br)o2)c1C(=O)OC,9.13% (active)
2,COc1cc(C2C(C(=O)c3ccc(C)o3)=C(O)C(=O)N2CCc2ccccc2)ccc1O (centres undefined),9.49% (active)
3,Oc1c(Cl)cc(Cl)c(Cl)c1Cc1c(O)c(Cl)cc(Cl)c1Cl,12% (active)
4,Cc1ccc(-c2noc(CSc3nnc(-c4ccncc4)n3-c3ccc(F)cc3)n2)cc1,2.42% (inactive)
5,COc1ccc(C(=O)CSc2nc(C)cc(C)n2)cc1[N+](=O)[O-],4.17% (inactive)
6,COc1ccccc1NC(=O)CSc1nc2sc(C)c(C)c2c(=O)n1Cc1ccco1,4.61% (inactive)
7,Fc1ccccc1Cn1cnc(NC(=S)NCCc2ccccc2)n1,6.41% (inactive)
8,COc1ccc(CC(=O)NC(C)CCc2ccccc2)cc1 (centres undefined),0.14% (inactive)
9,CC1=C(C)CC(C(=O)NC(C)CCc2ccccc2)C(C(=O)O)C1 (centres undefined),0.85% (inactive)
10,Cn1c(=O)n(Cc2ccco2)c(=N)c2c3c(sc21)CCCC3,1.37% (inactive)
11,CNc1[nH]ncc1[N+](=O)[O-],0.14% (inactive)
12,CCc1nnc(NC(=O)c2sc3nc(C)cc(COC)c3c2N)s1,1.25% (inactive)
13,COc1ccc(C(=O)Oc2cc(/C=N/NS(=O)(=O)c3ccc(C)cc3)ccc2OC)cc1,5.34% (inactive)
14,O=C(CSc1nc(O)c(Cc2ccccc2)c(=O)[nH]1)Nc1nc2c(s1)CCCC2,2.38% (inactive)
15,CN1CCC(=NNC(=O)CN(c2cccc(Cl)c2)S(C)(=O)=O)CC1,-0.4% (inactive)
16,Cc1ccc(N2C(=O)C3CC3C2=O)cc1 (centres undefined),0% (inactive)
17,CC(C)Oc1ccc(CCc2n[nH]c(=S)n2Cc2ccccc2)cc1,6.59% (inactive)
18,Cc1[nH][nH]c(=O)c1N=Nc1ccccc1,2.99% (inactive)
19,CCN(CC)CC1(O)CCN(C(=O)c2ccc(Cl)c(Cl)c2)CC1,1.77% (inactive)
20,C=CCO/N=C(\C)c1c(O)c(C)c(-c2ccccc2)n(-c2ccccc2)c1=O,14.2% (active)

row,SMILES,inhibition
1,Cc1cc2ccccc2n1CCNC(=O)COc1ccc2ccccc2c1,11.6% (active)
2,CCOC(=O)CSc1nnc(-c2cccc(Br)c2)o1,-0.68% (inactive)
3,Cc1c(C(=O)NCCN2C(=O)S/C(=C\c3cccs3)C2=O)cccc1[N+](=O)[O-],2.49% (inactive)
4,COc1cc(CN2CCN(Cc3ccc(C)cc3)CC2)c([N+](=O)[O-])cc1OC,-0.12% (inactive)
5,COc1ccc(C(=O)CN(C(=O)c2ccc(Cl)cc2)N2C(=O)c3ccccc3C2=O)cc1,4.27% (inactive)
6,CCOC(=O)C(NC(C)=O)C(=O)Nc1ccc(OC)cc1 (centres undefined),1.23% (inactive)
7,O=C(CSc1ccccc1)Nc1ccc(NC(=O)c2ccco2)cc1,3.77% (inactive)
8,COC(=O)N/N=C/c1ccc(/C=N/NC(=O)OC)cc1,1.05% (inactive)
9,CCOc1cc(/C=N/O)ccc1OCc1ccccc1F,0.13% (inactive)
10,O=C(c1ccncc1)c1ccc([N+](=O)[O-])cc1,0.73% (inactive)
11,NS(=O)(=O)c1ccc(NC(=S)NC(=O)c2cccnc2)cc1,0.14% (inactive)
12,CC(=O)Nc1ccc(Sc2ccccc2C(=O)N2CCCC2)cn1,1.82% (inactive)
13,O=C(Nc1nc(-c2cccnc2)cs1)c1ccccc1F,-0.37% (inactive)
14,CCNC(=O)CSc1nc(-c2ccccc2)cs1,0.79% (inactive)
15,CCCNC(=O)c1c(Cl)cnn1-c1ccc(C)cc1,-1.52% (inactive)
16,O=C(Nc1ccn(Cc2ccccc2)n1)c1cccc(F)c1,0% (inactive)
17,CSCc1ccc(C(=O)Nc2cc(C)cc(C)c2)cc1,10.7% (active)
18,CN(C)c1nnnn1-c1ccc(Cl)cc1,-0.37% (inactive)
19,COCCN(C(=O)C(C)C)c1nnc(-c2ccc(C(C)(C)C)cc2)s1,19.7% (active)
